# Compound activity from PubChem.
# TbPYK inhibitor = T. brucei pyruvate kinase inhibition; Q57TT1; TbPYK enzyme, Kinase-Glo Plus ATP luminescence, 45 min; Potency, µM (series often up to 76.8 µM), inactives show at the top dose activity, negative = inhibition, usual class: inhibitors; actives 0.12% (n = 410,000); AID 624173; note: % is set by controls: 0 for no effect and ±100 for the full control effect; nearly all actives have a fitted effect of over 50% in size
#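 Enzyme and substrate buffer are dispensed first and compound is pin-transferred. ADP at 130 uM final then starts the reaction, which runs 45 min at room temperature. Detection reagent is added for 10 min before luminescence is imaged.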
# SARS PLpro yeast = inhibitors of SARS-CoV papain-like protease in yeast; S. cerevisiae expressing SARS-CoV PLpro, growth rescue; actives 0.19% (n = 330,000); AID 485353; Potency, µM (series often up to 32.9 µM), inactives show at the top dose activity, positive = growth rescue, usual class: activators; calls by dose curve; note: 0% is about no effect; nearly all actives have a fitted effect of over 55% in size
# Giardia FBPA inh = blocks Giardia fructose-bisphosphate aldolase activity; A8B2U2; purified Giardia FBPA; Potency, µM (doses to about 59.6 µM), inactives show top-dose activity, negative = inhibition, hits mostly inhibitors; actives 0.71% (n = 290,000); AID 2451; note: % is set by controls: 0 for no effect and ±100 for the full control effect; nearly all actives have a fitted effect of over 55% in size
#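 40 nM FBPA preincubated 10 min at RT with compound (up to 57.5 uM final), then substrate plus GAPDH/TPI/NAD/arsenate coupling and diaphorase/resazurin added. Fluorescence read after 20 min at RT, 525/598 nm.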
# LmPK inhibitor = blocks Leishmania mexicana pyruvate kinase activity | purified LmPK, Kinase-Glo ATP luminescence, 1 h | Potency, µM (series often up to 57.5 µM), without a hit: top-dose activity change, negative = inhibition, most hits filed as inhibitors | Q27686 | actives 0.37% (n = 290,000); note: % is set by controls: 0 for no effect and ±100 for the full control effect
# Target sequence (Q27686 whole entry, looked up): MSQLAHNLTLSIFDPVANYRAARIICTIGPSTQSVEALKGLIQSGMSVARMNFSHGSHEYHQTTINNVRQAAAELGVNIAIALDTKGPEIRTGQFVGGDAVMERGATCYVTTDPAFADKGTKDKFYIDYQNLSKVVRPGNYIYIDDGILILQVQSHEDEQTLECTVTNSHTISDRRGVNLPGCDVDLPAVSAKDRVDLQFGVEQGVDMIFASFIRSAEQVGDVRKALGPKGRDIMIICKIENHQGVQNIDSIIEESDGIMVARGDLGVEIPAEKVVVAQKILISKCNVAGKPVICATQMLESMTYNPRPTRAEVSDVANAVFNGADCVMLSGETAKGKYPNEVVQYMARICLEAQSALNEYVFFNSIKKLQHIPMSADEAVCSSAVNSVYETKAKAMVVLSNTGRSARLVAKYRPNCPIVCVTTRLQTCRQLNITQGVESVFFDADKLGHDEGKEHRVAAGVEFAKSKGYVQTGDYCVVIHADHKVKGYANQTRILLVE
#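 qHTS format; LmPK 0.1 nM; substrates PEP 0.5 mM and ADP 0.1 mM. One-hour room-temperature incubation, then coupled luciferase luminescence; 0.5 nM enzyme wells mark activation.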
# RE007 growth inh = less growth of the S. pombe RE007 Vpr strain; Potency, µM (series often up to 92.2 µM), for inactives: at the highest dose activity change, negative = less growth, actives largely listed as inhibitors; S. pombe RE007 Vpr strain, BacTiter-Glo ATP luminescence, 24 h; actives 0.21% (n = 360,000); AID 651644; active = well fitted falling curve with a large enough effect; inconclusive = small, poorly fitted or top-dose-only effect; inactive = no such curve, though single readings can be large or run the other way; note: % is set by controls: 0 for no effect and ±100 for the full control effect; nearly all actives have a fitted effect of over 50% in size
#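 Fission yeast strain RE007, carrying one chromosomally integrated HIV-1 vpr copy, was seeded at OD 0.01 in PMG+AL medium with 23 nL pinned compound. After 24 h at 30 °C and 99% humidity, viability was read by BacTiter-Glo luminescence.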
# The depositor's hits bear a star; ? = inconclusive; . = no result shown; [ ] = another dose, or the depositor's remark. The list is not random: actives were taken first. Their share in the collection is about 1.1%. Unless noted, calls come from the whole dose curve; as a rule, active = well fitted curve in the direction sought with a large enough effect; inconclusive = small, poorly fitted or top-dose-only effect, or another doubt; inactive = no such curve, though single readings can be large; an effect the other way counts as inactive or inconclusive. Potency is the fitted concentration of half-maximal effect.
SMILES,TbPYK inhibitor,SARS PLpro yeast,Giardia FBPA inh,LmPK inhibitor,RE007 growth inh
COc1cccc(C(=O)Nc2nc3ccccc3[nH]2)c1,-19.1%,-12.1%,-16.1%,14.1µM*,?
O=C1C=CC(=O)N1c1ccc(O)cc1,?,-7.8%,-26.6%,9.0%,6.31µM*
COC1=CC(=O)C(C(=O)c2ccccc2)=CC1=O,.,.,1.12µM*,.,.
S=c1[nH]nc(-c2ccc3c(c2)OCO3)n1-c1ccccc1,?,-1.8%,11.5%,7.08µM*,20.6%
CCCCC1(CCO)C(=O)NC(=S)NC1=O,2.4%,.,.,.,-5.9%
CSc1nc(-c2ccco2)nn1S(=O)(=O)c1ccccc1,.,-5.2%,11.0%,4.6%,.
CCCOc1ccc(C(=O)CCN2CCCCC2)cc1,3.5%,-11.7%,-4.2%,2.9%,17.8µM*
CC(C)(C)NC(=O)NC(=O)CN1CCN(c2ccc(O)cc2)CC1,?,-1.3%,?,12.6µM*,-2.6%
O=C(Nc1ccc2c(c1)nc1n2CCSC1)c1ccccc1,-17.5%,27.4%,-21.3%,15.8µM*,-14.7%
O=C(CCl)Nc1ccccc1Sc1ccccc1,1.7%,12.6µM*,-10.8%,1.4%,3.7%
COc1ccc(Cn2nnc(C(=O)Nc3cc(OC)ccc3OC)c2N)cc1,-9.6%,.,.,.,.
CC1CCCN(C(=O)c2ccc3c(=O)n(C4CCCC4)c(=S)[nH]c3c2)C1 (stereo unspecified),-15.3%,0.2%,?,-21.6%,2.4%
OCC1OC(c2ccc3c(c2)OCO3)C=CC1Oc1cc(Cl)cc(Cl)c1 (stereo unspecified),.,.,-4.4%[12.9 µM],.,.
Clc1ccccc1/C=C/c1nc(-c2ccccn2)no1,-13.9%,-3.0%,-0.4%,3.98µM*,?
Cc1cc(Nc2ccccc2)nc2cc(O)ccc12,1.3%,9.8%,-8.5%,-1.7%,9.9%
CC(C)CCNc1nc2c(-c3ccccc3)nnn2c2ccccc12,10.3%,.,.,.,.
Oc1ccc(/C=N/N2CCCCC2)c(O)c1O,?,0.9%,2.82µM*,-11.1%,2.9%
O=Nc1c(O)c2ccccc2c2ccccc12,-0.3%,.,.,.,44.7µM*
c1ccc(-c2noc(-c3cccnc3)n2)nc1,-29.0%,-8.7%,0.2%,14.1µM*,-10.5%
CCOC(=O)c1c(OCC)[nH]c2c1cc(O)c1ccccc12,-19.5%,-5.4%,19.9µM*,?,-18.2%
Oc1cccc(/C=N/N2CCCCC2)c1O,-1.9%,0.0%,-11.7%,-8.8%,-19.0%
Cc1ccc(C=C2C(=O)c3ccccc3C2=O)s1,-28.1%,-28.4%,-18.0%,12.6µM*,?
Cc1csc2nc(COc3ccc(NC(=O)COc4ccccc4F)cc3)cc(=O)n12,4.8%,.,.,.,.
COc1ccc(CCn2c(-c3ccc(C(C)(C)C)cc3)n[nH]c2=S)cc1OC,14.1µM*,-1.6%,-6.0%,0.2%,2.4%
O=C(O)c1ccccc1NS(=O)(=O)c1cccc(-n2sc3ccccc3c2=O)c1,5.01µM*,-0.9%,?,-18.9%,0.9%
SMILES,TbPYK inhibitor,SARS PLpro yeast,Giardia FBPA inh,LmPK inhibitor,RE007 growth inh
Cc1ccc(-c2n[nH]c(=S)n2/N=C/c2cccs2)cc1,?,20.3%,7.8%,-27.3%,.
COc1cccc(C(=O)N2CCN(Cc3ccccn3)CC2)c1OC,21.1%,-11.4%,?,-9.5%,-10.4%
Cc1c(C(=O)O)cccc1-c1ccc(/C=C2/NC(=O)N(c3ccccc3)C2=O)o1,6.9%,0.8%,-13.1%,-5.1%,-17.1%
Cc1ccc(S(=O)(=O)NCCc2nnc3ccc(SCC(=O)Nc4ccc(F)cc4F)nn23)cc1,-6.9%,.,.,.,.
COc1ccc2nc(Nc3ccccc3OC)sc2c1,1.6%,-3.4%,-8.3%,17.8µM*,?
COc1cc(SC)ccc1C(=O)Nc1nc2ccccc2[nH]1,?,-78.6%,-18.0%,-21.8%,3.98µM*
O=C(CCCCCCCCC#CI)Oc1ccccc1,-7.1%,.,.,.,.
CC(=O)C(Cl)C(=O)Nc1ccccc1 (stereo unspecified),?,-9.9%,-3.1%,3.6%,9.4%
NS(=O)(=O)c1ccc(CCNC(=O)c2ccc[nH]c2=S)cc1,0.5%,-13.0%,5.3%,-6.6%,8.91µM*
COc1cc(SC)ccc1C(=O)Nc1c(C)cccc1C,0.6%,-2.3%,-0.8%,6.8%,18.5%
CCCCn1cc(S(=O)(=O)c2cc(C)ccc2C)c(=O)c2cc(F)c(F)cc21,2.0%,.,.,.,.
O=C(CN1C(=O)CCn2nc(-c3ccccc3)cc21)NCc1ccc(F)cc1,-2.2%,.,.,.,.
COc1ccc(C(=O)CCN2CCc3cc(OC)c(OC)cc3C2)cc1,-8.7%,-1.8%,-4.8%,0.5%,25.1µM*
CCOc1ccc(Cc2n[nH]c(=S)n2N)cc1,?,12.7%,?,3.4%,13.6%
O=C(COc1ccccc1)Nc1ccc2nc(SCC(=O)N3CCc4ccccc43)sc2c1,-8.0%,.,.,.,.
COc1cc(SC)ccc1C(=O)NNC(=O)c1cc(C)oc1C,?,3.6%,.,.,12.6µM*
NC(=O)c1ccccc1N/C=C/C(=O)c1ccccc1,.,-24.9%,-20.7%,7.94µM*,-4.2%[3.69 µM]
O=C(CSc1cn(CC(=O)N2CCCC2)c2ccccc12)Nc1cc(C(F)(F)F)ccc1Cl,-6.5%,.,.,.,.
COc1cc([N+](=O)[O-])c(OC)cc1SCc1n[nH]c(=S)n1-c1ccc(C)cc1,2.51µM*,2.8%,3.4%,?,-2.6%
O=C(O)c1c(-c2ccccc2)oc2ccc(OCc3c(F)cccc3Cl)cc12,3.2%,.,.,.,.
Cc1ccc(-n2c(-c3c(-c4ccccc4)noc3C)n[nH]c2=S)cc1,?,0.8%,6.4%,11.2µM*,-5.9%
O=C(O)CNC(=O)c1ccc(OC(F)F)cc1,-10.0%,6.9%,0.2%,-0.7%,-1.1%
NC(=O)C1CCN(C2CC(=O)N(c3cccc(F)c3)C2=O)CC1 (stereo unspecified),3.2%,-25.0%,4.3%,-1.8%,14.1µM*
CCS(=O)(=O)n1nc(-c2ccco2)nc1SC,?,.,28.2µM*,8.1%,-23.3%
CCCCNC(=O)C1CCC(Cn2c(=O)c3sccc3n(Cc3ccccc3)c2=O)CC1 (stereo unspecified),0.9%,.,.,.,.
SMILES,TbPYK inhibitor,SARS PLpro yeast,Giardia FBPA inh,LmPK inhibitor,RE007 growth inh
Oc1ccc(/C=N/N2CCOCC2)c(O)c1O,?,1.9%,5.61µM*,-2.8%,-19.3%
Cc1ccc(/C=C2/NC(=O)N(c3ccccc3)C2=O)o1,?,-25.6%,-29.8%,1.1%,63.1µM*
COc1ccc(-c2cc(=S)ss2)cc1,3.0%,.,.,.,.
CC(=O)c1c(C)nc(C)nc1NC(=O)Cc1ccccc1,3.8%,-8.3%,-2.4%,-2.9%,7.7%
O=C(CSc1cn(CCNC(=O)c2c(F)cccc2F)c2ccccc12)Nc1ccc(F)cc1,-7.4%,.,.,.,.
CCCCOc1ccc(C(=O)CCN2CCOCC2)cc1,-14.4%,-24.3%,-1.7%,1.3%,?
